TDP1 cell CPT: qHTS for Inhibitors of human tyrosyl-DNA phosphodiesterase 1 (TDP1): qHTS in cells in presence of CPT; actives 12% (n = 420,000); Potency, µM (top dose mostly 46.2 µM), for the others: at the top dose activity change, negative = growth inhibition, most hits filed as inhibitors; chicken DT40 Tdp1-/-;hTDP1 cells + 20 nM CPT, ATP luminescence, 48 h; note: potency is the fitted concentration of half-maximal effect; nearly all actives have a fitted effect of over 55% in size
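Chicken DT40 Tdp1-/- cells complemented with human TDP1, 400 cells/well, exposed to compounds plus 20 nM camptothecin for at least 48 h at 37 C; viability read as ATP content by CellTiter-Glo luminescence.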
12-LOX inh: Primary qHTS assay for inhibitors of human arachidonate 12S-lipoxygenase (ALOX12): Round 2; actives 1.1% (n = 580,000); purified 12hLO, xylenol orange hydroperoxide absorbance; AID 1671190, 2021; Polyunsaturated fatty acid lipoxygenase ALOX12 (Homo sapiens), P18054; Potency, µM (highest dose often 108 µM), for inactives: at the top dose activity change, negative = inhibition, most hits filed as inhibitors; note: potency is the fitted concentration of half-maximal effect
Target sequence (P18054 whole entry, looked up): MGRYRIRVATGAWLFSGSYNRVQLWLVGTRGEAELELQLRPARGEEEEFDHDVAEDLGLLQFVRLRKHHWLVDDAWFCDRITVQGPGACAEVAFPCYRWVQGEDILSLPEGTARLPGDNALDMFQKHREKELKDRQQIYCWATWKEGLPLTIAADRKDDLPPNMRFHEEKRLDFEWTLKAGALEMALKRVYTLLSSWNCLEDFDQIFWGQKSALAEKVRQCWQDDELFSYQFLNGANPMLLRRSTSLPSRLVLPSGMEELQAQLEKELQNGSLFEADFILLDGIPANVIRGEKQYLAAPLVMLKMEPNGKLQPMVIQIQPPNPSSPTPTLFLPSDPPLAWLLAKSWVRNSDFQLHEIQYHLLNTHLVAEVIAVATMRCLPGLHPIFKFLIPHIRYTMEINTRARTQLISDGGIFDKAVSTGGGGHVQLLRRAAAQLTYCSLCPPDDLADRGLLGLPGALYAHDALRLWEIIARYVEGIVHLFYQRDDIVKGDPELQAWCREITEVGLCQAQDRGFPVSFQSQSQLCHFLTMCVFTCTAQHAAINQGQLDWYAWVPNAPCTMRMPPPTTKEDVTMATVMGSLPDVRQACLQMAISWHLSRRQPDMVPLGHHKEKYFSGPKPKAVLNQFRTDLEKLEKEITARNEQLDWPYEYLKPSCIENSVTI
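Purified human 12hLO (150 nM final) in 25 mM Hepes, 0.01% Triton X-100, pH 7.0 was preincubated 15 min at room temperature with compound. Then 40 uM arachidonic acid was added, 30 min. Hydroperoxide was read by Fe-XO absorbance ratio 573/405 nm.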
HT1080NT lethal: qHTS for induction of synthetic lethality in tumor cells producing 2HG: qHTS for the HT-1080-NT fibrosarcoma cell line; HT-1080-NT fibrosarcoma viability, CellTiter-Glo ATP luminescence, 48 h; Potency, µM (highest dose often 46.1 µM), without a hit: at the highest dose activity, negative = less viability, hits mostly cytotoxic; actives 1.6% (n = 360,000); AID 686970, 2013;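 note: NT is the 2HG producing partner of a matched IDH1 knockdown line; potency is the fitted concentration of half-maximal effect; 0% = DMSO-treated cells and -100% = media-only wells without cells; nearly all actives have a fitted effect of over 55% in size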
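A 48-hour cytotoxicity screen used HT-1080-NT cells plated 2 hours before compound delivery. ATP-based CellTiter-Glo luminescence measured viability, normalized to DMSO and no-cell controls.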
DT40 TDP1 no CPT: qHTS for Inhibitors of human tyrosyl-DNA phosphodiesterase 1 (TDP1): qHTS in cells in absence of CPT; DT40 Tdp1-/- hTDP1 cells, no CPT, ATP luminescence, 48 h; actives 15% (n = 420,000); Potency, µM (series often up to 46.2 µM), inactives show at the top dose activity change, negative = growth inhibition, hits mostly inhibitors; note: potency is the fitted concentration of half-maximal effect; nearly all actives have a fitted effect of over 55% in size
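Growth kinetics read by CellTiter-Glo luminescence after ≥48 hr at 37 °C. Cells: DT40 Tdp1-/- stably carrying human TDP1, 400 per well, compound exposure in the absence of CPT (DMSO vehicle).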
HT1080 IDH1KD tx: qHTS for induction of synthetic lethality in tumor cells producing 2HG: qHTS for the HT-1080-IDH1KD cell line; HT-1080 IDH1 knockdown viability, ATP luminescence, 48 h; Potency, µM (doses to about 46.1 µM), for inactives: top-dose activity, negative = toxicity, usual class: cytotoxic; actives 2% (n = 360,000); AID 686971, 2013;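 note: potency is the fitted concentration of half-maximal effect; 0% = DMSO wells and -100% = cell-free medium wells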
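After a 2 h attachment period, IDH1KD HT-1080 cells took pin-transferred compound for 48 h at 37 °C; ATP-based luminescence after 10 min room-temperature reagent incubation reported viability.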
IL1B secr inh: qHTS for Inhibitors of Inflammasome Signaling: IL-1-beta AlphaLISA Primary Screen. activity change, % at 57.5 µM. THP-1 LPS/ATP IL-1B secretion, AlphaLISA, 16 h; active compounds read low. actives 4.7% (n = 360,000); in the data active = activity change below about -50%; inconclusive = mostly about -30% to -49%
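THP-1 cells pretreated 1 hr with compounds (up to 57.5 uM final), then stimulated with LPS (250 ng/mL final) plus ATP (1.25 mM final); secreted IL-1B measured by AlphaLISA after 16 hr, decreased signal indicating inhibition.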
An asterisk follows results filed as active; u = inconclusive; x = no result given; [ ] = another dose, or the depositor's remark. The entries come from a sample that favours hits as a whole. Unless noted, calls come from the whole dose curve; as a rule, active = well fitted curve in the direction sought with a large enough effect; inconclusive = small, poorly fitted or top-dose-only effect, or another doubt; inactive = no such curve, though single readings can be large; an effect the other way counts as inactive or inconclusive. Unless noted, % is set by controls: 0 for no effect and ±100 for the full control effect.

SMILES | TDP1 cell CPT | 12-LOX inh | HT1080NT lethal | DT40 TDP1 no CPT | HT1080 IDH1KD tx | IL1B secr inh
O=C(CSc1nc2ccccc2c(=O)n1-c1ccc(F)cc1F)NC1CC1 | -10% | -2% | -2% | u | -1% | 0
COc1ccc(-c2nc3ccccc3c(C)c2C#N)cc1 | x | -51% | x | x | x | x
CCOC(=O)CCNC(=O)NCC(=O)N1CCCCCNC(=O)CC1c1ccccc1 (stereo not given) | x | 38% | x | x | x | x
CSc1ccc(NC(=O)C2(C)CCN2C(=O)Cc2ccc(C(C)(C)C)cc2)cc1 (stereo not given) | 23µM* | -3% | u | u | u | -6
COc1ccc(-n2nc(C(=O)N3CCCCC3)c3c4ccccc4n(C)c3c2=O)cc1Cl | 4.1µM* | -8% | x | 16µM* | x | x
CCCCNc1nc(Nc2ccc(C)c(Cl)c2)c2cnn(C)c2n1 | 23µM* | u | u | u | -23% | -66*
Cc1cc(CNC(=O)C(C)n2cc([N+](=O)[O-])cn2)c2ccccc2n1 (stereo not given) | u | -15% | -28% | 21µM* | -11% | 13
COc1ccc(-c2ccc(C(=O)NCCCn3ccnc3C(C)C)cn2)cc1 | x | 46% | x | x | x | x
Cc1cc(C)n(CCc2nc3cc(NC(=O)COc4ccc(Cl)cc4)ccc3n2C)n1 | x | -2% | x | x | x | x
CN1CCCC1CCNc1ccc2oc3ccccc3c(=O)c2c1 (stereo not given) | u | -1% | -19% | u | -2% | -79*
CCOc1cc2cc(C(=O)c3ccccc3O)cnc2cc1OC | x | 8.9µM* | x | x | x | x
O=c1c(-c2ccc([N+](=O)[O-])cc2)coc2c(O)c(O)ccc12 | u | 6.3µM* | -37% | u | u | 180
CC(C)(C)C1CCc2c(sc(/N=C/c3ccc(I)s3)c2C#N)C1 (stereo not given) | x | -6% | x | x | x | x
Cc1ccc(CN2CCCCCNC(=O)CC2c2ccccc2)s1 (stereo not given) | x | 7% | x | x | x | x
CC(C)NC(=O)COC(=O)c1ccccc1OCC(=O)Nc1ccc(Br)cc1 | -57% | x | -24% | -4% | -10% | x
COc1ccc(NC(=S)NC(NC(=O)c2ccccc2Cl)C(Cl)(Cl)Cl)c([N+](=O)[O-])c1 (stereo not given) | u | u | u | u | 2%[9.24 µM] | -87*
CC(=O)c1cccc(NS(=O)(=O)c2cc3c(cc2C)NC(=O)CO3)c1 | -12% | -25% | 3% | -3% | -12% | 11
CSc1ccc(CCNC(=O)C(C)n2c(C)c3cnn(-c4ccccc4)c(=O)c3c2C)cc1 (stereo not given) | 26µM* | u | x | u | x | x
C#CCN(C[C@@H]1[C@@H](OC(=O)NCc2ccc(OC)c(OC)c2)[C@@H](OC(=O)NCc2ccc(OC)c(OC)c2)Cn2c(=O)ccc(=O)n21)S(=O)(=O)c1ccc(C)cc1 | 16µM* | 79% | 9.2µM* | 15µM* | 21µM* | -106*
CCCCOc1ccc(C(O)C(CN2CCOCC2)c2ccccc2)cc1 (stereo not given) | -22% | 3% | 6% | -15% | -9% | 11
Cc1ccc(N(Cc2ccccc2)C(=O)c2cccc(F)c2)cc1 | u | x | -15% | u | -12% | -61*
CCN(CC(=O)Nc1cc(Cl)ccc1C)C(=O)CCS(=O)(=O)c1ccc(Cl)cc1 | 18µM* | 7% | 4% | u | 1% | -29
O=C(NCCCN1CCN(c2ccc(F)cc2)CC1)c1sc2ncccc2c1-n1cccc1 | 16µM* | -20% | x | u | x | x
CC[C@H]1OC(=O)[C@H](C)[C@@H](O[C@H]2C[C@@](C)(OC)[C@@H](O)[C@H](C)O2)[C@H](C)[C@@H](O[C@@H]2O[C@H](C)C[C@H](N(C)C)[C@@H]2O)[C@](C)(OC)C[C@@H](C)C(=O)[C@H](C)[C@@H](O)[C@]1(C)O | x | -9%[57.4 µM] | x | x | x | x
CCNC(C(=O)c1c[nH]c2c(CC)cccc12)c1ccccc1 (stereo not given) | u | 36% | u | u | u | -57*
SMILES | TDP1 cell CPT | 12-LOX inh | HT1080NT lethal | DT40 TDP1 no CPT | HT1080 IDH1KD tx | IL1B secr inh
Cc1ccc(OCCN2C(=O)C(=O)c3cccc(C)c32)cc1 | 2.3µM* | 1% | -1% | 2.9µM* | 11% | 2
CCOc1c(OC(C)=O)ccc(/C=C/c2ccc3cccc(OC(C)=O)c3n2)c1[N+](=O)[O-] | u | -27% | u | u | u | -3
CC1(C)c2ssc(=S)c2-c2ccccc2N1C(=O)CSC1=NCCS1 | u | -14% | 3% | u | -11% | u
Cc1ccc(F)cc1C(=O)N1CCCC(c2cc(C(=O)NCc3ccccc3)no2)C1 (stereo not given) | u | 3% | 7% | u | 4% | -8
COCCc1ccc(OS(=O)(=O)c2ccc(C)cc2C)cc1 | x | -24% | x | x | x | x
O=C(NC(=S)Nc1nc(-c2ccccc2)cs1)c1cccnc1 | 5% | 35µM* | 2% | -3% | 16% | 13
O=c1oc2c3c4c(cc2c(C(F)(F)F)c1CCN1CCOCC1)CCCN4CCC3 | 16µM* | 6% | -8% | 16µM* | 0% | 78
Cc1cccc(C#CC2=CC(=O)CC(C)(C)C2)c1 | 16µM* | 21% | 16% | 10µM* | 0% | x
COCCNc1nc(NCc2ccccc2F)c2sccc2n1 | 18µM* | -24% | -19% | 18µM* | -28% | -19
O=C(NCCc1c[nH]c2ccccc12)c1cnc2c(c1)N([S+](=O)([O-])c1cccnc1)CCC2 | x | -23% | x | x | x | x
CC1CCN(c2nc3c(c(=O)n(Cc4ccccc4F)c(=O)n3C)n2C)CC1 | x | 6% | x | x | x | x
O=C(COc1ccc2c(-c3ccc(F)cc3)noc2c1)OCc1ccccc1 | x | 1% | x | x | x | x
CCCOc1ncnc2c1[nH]c1ccc(C)cc12 | u | x | u | 9.2µM* | u | -14
CCOc1cc(C)c(C(C)C)cc1S(=O)(=O)NC1CC(C)(C)NC(C)(C)C1 | x | 54% | x | x | x | x
O=C1CC(Nc2ccc(N3CCOCC3)cc2)C(=O)N1c1ccccc1F (stereo not given) | 1% | 16µM* | 7% | 11% | 0% | -9
CCOC(=O)C1CSCCS(=O)(=O)N1Cc1cccc(Cl)c1 (stereo not given) | x | 9% | x | x | x | x
Clc1cccc(/C=N/Nc2ccc(Cl)c(Cl)c2)c1 | x | 5.6µM* | x | x | x | x
O=C1Nc2ccccc2Oc2cc([N+](=O)[O-])cc(Oc3ccccc3)c21 | u | 1% | -1% | u | -12% | 8
